# From the supplement of paper PMC3334620
# In all, about 33,000 sequences were measured (“E-score (-0.5 to 0.5)”: median about -0.016, highest 2% from about 0.32 on). This is one part of a sample in which the highest values are shown more often than they occur.
# Target: T1, Stp1 (UniProt B3LFK1)
# T1 sequence: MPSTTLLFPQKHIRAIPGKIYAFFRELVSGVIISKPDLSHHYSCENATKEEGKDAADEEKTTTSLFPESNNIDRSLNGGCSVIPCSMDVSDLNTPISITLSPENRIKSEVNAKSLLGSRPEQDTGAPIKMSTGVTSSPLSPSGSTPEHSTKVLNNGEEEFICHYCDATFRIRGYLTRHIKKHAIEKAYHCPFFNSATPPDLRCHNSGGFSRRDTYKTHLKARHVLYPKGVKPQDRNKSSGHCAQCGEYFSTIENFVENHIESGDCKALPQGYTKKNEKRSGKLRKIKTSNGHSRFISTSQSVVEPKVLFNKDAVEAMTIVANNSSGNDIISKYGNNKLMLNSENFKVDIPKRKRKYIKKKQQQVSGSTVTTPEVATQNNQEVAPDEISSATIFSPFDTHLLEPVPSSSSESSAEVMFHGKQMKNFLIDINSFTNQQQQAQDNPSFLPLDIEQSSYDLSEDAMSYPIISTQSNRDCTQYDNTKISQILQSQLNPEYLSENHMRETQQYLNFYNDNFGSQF
# Test: PBM E-score (8-mer binding enrichment) (E-score (-0.5 to 0.5)); higher = stronger / more preferred TF binding
# Details: protein concentration: 200 nM; construct: GST-full length
# Experimental: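 Universal 'all 10-mer' protein binding microarrays (Agilent AMADID 015681) probed with GST-tagged S. cerevisiae TFs (full-length or DBD) made by in vitro transcription/translation (PURExpress), about 100-200 nM. Bound TF was detected with fluorescent anti-GST. Each ungapped 8-mer (which stands for itself and its reverse complement) is scored by the PBM enrichment score (E-score), a modified Wilcoxon-Mann-Whitney statistic from -0.5 to +0.5, computed with the Universal PBM Analysis Suite. Scale: above 0.35 generally sequence-specific binding.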
row,Sequence,PBM E-score
1,TATGGCGA,0.0899
2,ACCGCATA,0.0344
3,CCTCCCAC,-0.132
4,AAAAGAAT,0.322
5,GATGGTCC,-0.219
6,GCACTAAC,0.042
7,TTCAACAA,0.167
8,ACGAGCCA,-0.0521
9,AAAAGAAC,0.0475
10,GGGCACCA,0.056
11,AAAGGCGC,0.402
12,AAGCTAAG,-0.136
13,AGGCTGTA,0.0388
14,CGCCGTGA,0.376
15,ACGCCGTA,0.471
16,AATAGACC,-0.159
17,CGACTACC,-0.22
18,ATGCCTCC,-0.0159
19,CGGGCACG,0.139
20,ATTTGGAA,0.0474
21,AACCCGCA,-0.00015
22,ACATACGG,0.261
23,CAGGAGCC,-0.0638
24,CGTGCCCA,0.235
25,TCCGGCGA,0.1

row,Sequence,PBM E-score
1,TCCGCTCA,-0.102
2,CGGACGGC,0.442
3,CGCATTAC,-0.0452
4,CACGGCTG,0.363
5,GAGGCGTA,0.278
6,AAGCTCAA,-0.135
7,ATGAGTAC,0.0493
8,CGGCGCGA,0.477
9,CGCGCGAC,0.12
10,CGCGGCGA,0.451
11,ACGGCTAT,0.349
12,AATGTAGC,-0.0806
13,CGTGCCTC,0.398
14,ACGCCTAC,-0.0656
15,CTAGAAAA,-0.0127
16,CCGGCGAA,0.088
17,AGACGTCT,-0.219
18,CAGAGGTA,0.062
19,CATACGGC,0.472
20,CCCGTAGC,-0.24
21,CTTGCCGC,0.309
22,ACGCGGCT,0.446
23,AGAGGGCG,0.307
24,CTCTGGTA,-0.177
25,AGCCGCAA,0.188

row,Sequence,PBM E-score
1,GACGCGGA,0.136
2,GACGCCGC,0.453
3,ATACCTGG,-0.284
4,GGCCGCAA,0.131
5,GCCGCGGC,0.474
6,ACGGCGAA,0.465
7,ATTGGCGC,0.189
8,CACGGGGG,-0.208
9,CCTCCAGC,-0.217
10,AAAGGCTG,-0.102
11,ACCGTGGA,0.0243
12,CCAAAGTC,-0.132
13,AGGGCGCG,0.369
14,ACCAAGGT,0.0467
15,CCCGCGCC,0.297
16,ACAGATAG,-0.0308
17,CGTACGCC,0.233
18,CCCGCGTA,-0.0603
19,TAAGGCGA,0.315
20,CCCGTTTA,0.185
21,CATGATCG,-0.0196
22,ACGCCGCT,0.423
23,ATCGTAGG,-0.121
24,CGCCGCTC,0.434
25,CCAGAACC,-0.154

row,Sequence,PBM E-score
1,AGGCGCAA,0.279
2,TACCGCAA,0.117
3,ACGGCGGA,0.314
4,GCGCCTAC,0.35
5,AGCAATTA,0.0484
6,TGGTTACA,-0.0623
7,CGTACGGC,0.482
8,CACCTGCC,0.055
9,CAGGGCAG,-0.114
10,CAGCATCC,-0.252
11,GAAAAGCC,0.0718
12,CGATAAGA,0.0597
13,AGATAACT,-0.103
14,AGTTGGGG,-0.209
15,GCCGAGGC,0.357
16,CCGAGGCG,0.333
17,TATCGTCA,-0.0796
18,ACCGTTTA,0.168
19,AATATAAT,0.0522
20,TATGCGGA,0.207
21,GGGCAAAA,0.142
22,CATCGCGG,0.0513
23,ACCCTGAG,-0.216
24,CCCGGTTA,-0.0439
25,ATGTTTCG,0.147

row,Sequence,PBM E-score
1,CTCCGCCC,-0.192
2,GGCCGCAC,0.289
3,ATAAAGGG,0.0416
4,CGCGTTTA,-0.0505
5,GCTATCCA,-0.0017
6,ATCGGCAA,0.106
7,ACGCCGCG,0.473
8,AAGCGGAG,-0.0617
9,CTCCGTAC,0.184
10,AAAGCCGA,-0.0141
11,GGCACTAA,0.392
12,AACCGCCC,-0.149
13,AGTTTATA,0.153
14,GTACACGA,0.136
15,CGGCGGCA,0.418
16,GCCATCGA,0.0584
17,CTCTGAAA,0.0291
18,CCACGGAG,0.159
19,GAAGGTGA,0.0707
20,AGGCGCTG,0.311
21,CATATTCC,-0.14
22,AAGAGGCG,0.298
23,TGCCGCCA,0.229
24,ATAATGCG,-0.0164
25,ATCGCCGA,0.212

row,Sequence,PBM E-score
1,CCGGCAAC,0.0817
2,ACGTGTCA,-0.0154
3,AAGCGGAT,-0.0611
4,ATGCGGGC,0.0547
5,CACGGCCA,0.34
6,CCGTGCTC,0.261
7,CACGGTAG,-0.0367
8,TGGTGAAA,0.0915
9,ACCGGCGG,0.0942
10,AACGCGCG,0.232
11,CTCGACAA,-0.0792
12,ATGTGCCA,0.137
13,AACTCTAC,-0.212
14,GACTATCC,-0.178
15,CGCCGTCA,0.216
16,CGACGGAG,-0.147
17,ACCCGTGG,-0.0825
18,CAGCGCTA,0.0165
19,CACCGCTC,-0.0467
20,GCCGGCGC,0.346
21,TACGTAAA,0.189
22,AAAGGCAG,0.172
23,ATTCCTCA,0.0196
24,ATATGCCC,-0.155
25,TAAGTCGA,-0.123

row,Sequence,PBM E-score
1,AGGCGGGG,0.023
2,AACGCCGC,0.47
3,CGACGGCA,0.299
4,AGAGCCGA,0.225
5,CGGCACTC,0.365
6,CATACTTC,-0.12
7,GGCGCGAC,0.36
8,AGAGCCGG,-0.0632
9,ATGGCGCA,0.0846
10,CCACCCAC,0.0467
11,CGCGCAAA,0.198
12,AGGGGACA,-0.145
13,CCCGGCCG,-0.152
14,CCGACTTA,0.0516
15,ACCATGCC,0.199
16,AGGCGCCT,0.383
17,GGGCGAAC,0.0424
18,TAAGTCAA,-0.0101
19,CCGCGTAG,0.25
20,ACCGCCAT,0.0869
21,GAGATTAC,-0.0779
22,CGGCGATC,0.373
